Mdm2-MdmX inh: human Mdm2/MdmX binding inhibition | inhibition, % at 8 µM | 330,000 compounds, 3% hits | SaOS-2 split-luciferase Mdm2/MdmX complementation, luminescence;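 active = inhibition of at least 50% at 8 µM in the primary screen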
Target sequence (O15151 whole entry, looked up): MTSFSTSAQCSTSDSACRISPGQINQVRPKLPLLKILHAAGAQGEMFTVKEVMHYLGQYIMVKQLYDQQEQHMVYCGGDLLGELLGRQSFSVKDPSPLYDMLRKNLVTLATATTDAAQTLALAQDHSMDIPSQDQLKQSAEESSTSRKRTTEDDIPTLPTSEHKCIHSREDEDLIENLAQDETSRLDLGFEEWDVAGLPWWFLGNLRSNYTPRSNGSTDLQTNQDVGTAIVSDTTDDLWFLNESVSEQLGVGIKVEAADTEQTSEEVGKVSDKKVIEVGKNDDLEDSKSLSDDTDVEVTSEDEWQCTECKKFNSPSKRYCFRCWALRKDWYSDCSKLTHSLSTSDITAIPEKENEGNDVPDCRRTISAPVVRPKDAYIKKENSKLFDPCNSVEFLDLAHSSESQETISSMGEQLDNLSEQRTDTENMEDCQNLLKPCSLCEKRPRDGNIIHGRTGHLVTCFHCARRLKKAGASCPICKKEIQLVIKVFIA
Target sequence (Q00987 whole entry, looked up): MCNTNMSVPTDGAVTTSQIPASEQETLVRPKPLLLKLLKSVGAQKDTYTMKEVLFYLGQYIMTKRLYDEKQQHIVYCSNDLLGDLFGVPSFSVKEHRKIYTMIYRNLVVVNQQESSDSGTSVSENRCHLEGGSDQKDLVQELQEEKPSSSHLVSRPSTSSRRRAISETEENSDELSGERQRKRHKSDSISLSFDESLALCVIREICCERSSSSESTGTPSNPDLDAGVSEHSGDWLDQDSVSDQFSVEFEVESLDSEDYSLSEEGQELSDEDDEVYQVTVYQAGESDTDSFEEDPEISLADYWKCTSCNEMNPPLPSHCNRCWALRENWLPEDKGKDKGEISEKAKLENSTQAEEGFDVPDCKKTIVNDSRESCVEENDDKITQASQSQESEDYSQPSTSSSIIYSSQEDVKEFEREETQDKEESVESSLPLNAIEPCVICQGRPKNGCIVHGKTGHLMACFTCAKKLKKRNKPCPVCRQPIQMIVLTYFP
aSyn UTR inh: 5' untranslated region of α-synuclein, MLPCN primary screen. alpha-synuclein 5'UTR reporter, inhibitor activity. inhibition, % (tested at 7.5 µM). 300,000 compounds, 0.82% hits. AID 1813; in the data active = inhibition above about 60%;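 also: H4 neuroglioblastoma cells stably carrying SNCA 5'UTR luciferase fusion; 0% = DMSO wells and 100% = positive control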
Jurkat NFkB inh: lowers PMA/ionomycin-induced NF-kB signal in Jurkat cells; PMA/ionomycin-induced NF-kB luciferase reporter, luminescence; AID 435003; 330,000 compounds, 0.53% hits; inhibition, % at 4 µM; in the data active = inhibition above about 50%
CSC inhib: cancer stem cell inhibition | cancer stem cell-like cells viability, luminescence | inhibition, % at 7.5 µM | 300,000 compounds, 1.1% hits | AID 2717; in the data active = inhibition above about 75%; tested in HMLE shEcad cells
697 NFkB inh: lowers PMA/ionomycin-induced NF-kB signal in 697 B cells | 697 B-cell NF-kB luciferase reporter, 16 h | 330,000 compounds, 0.33% hits | inhibition, % at 4 µM | AID 435022; in the data active = inhibition above about 35%
Gli-Sufu antag: Gli-Sufu pathway antagonism; inhibition, % at 5 µM; 340,000 compounds, 0.74% hits; Sufu-KO-LIGHT fibroblasts, Gli luciferase reporter luminescence;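 active = inhibition above about 55%, limit read from the data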;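 also: 0% = DMSO-treated cells and 100% = wells with medium but no cells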
Jurkat NFkB conf: lowers PMA/ionomycin-induced NF-kB signal in Jurkat cells; AID 435020; shares compounds with Jurkat NFkB inh; 2,700 compounds, 27% hits; inhibition, % at 4 µM; Jurkat NF-kB luciferase, 16 h;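 active = inhibition reaching about 45% at 4 µM in either replicate, limit read from the data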;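 also: plate controls were PMA/ionomycin stimulated DMSO wells for no effect and unstimulated DMSO wells for full effect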
697 NFkB conf: lowers PMA/ionomycin-induced NF-kB signal in 697 B cells; shares compounds with 697 NFkB inh; 697 B-cell NF-kB luciferase, 16 h; inhibition, % at 4 µM; 2,000 compounds, 35% hits; in the data active = inhibition mostly above about 28%, no sharp cut-off; inactive = mostly below about 22%
Mdm2-MdmX conf: confirmation of human Mdm2/MdmX interaction inhibitors | shares compounds with Mdm2-MdmX inh | Mdm2-MdmX binding, luminescent assay | inhibition, % at 8 µM | 10,000 compounds, 55% hits; in the data active = inhibition above about 40%
FLuc counter: full-length luciferase inhibition in Mdm2/MdmX counter-screen; 6,200 compounds, 77% hits; shares compounds with Mdm2-MdmX inh; AID 504607; inhibition, % at 8 µM; SaOS-2 full-length luciferase counterscreen, luminescence;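 active = mean inhibition at 8 µM reaching about 37%, which flags the compound as non-specific, limit read from the data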;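 also: p53-null SaOS-2 cells with luciferase driven by a doxycycline-inducible promoter; compound on cells about two nights before reading with doxycycline added after day one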
Gli antag conf: confirmation of Gli-SUFU pathway antagonists; shares compounds with Gli-Sufu antag; Sufu-KO-LIGHT cells, Gli luciferase reporter, luminescence; inhibition, % at 5 µM; 2,500 compounds, 40% hits; AID 602428;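 active = mean inhibition at 5 µM reaching about 45%, limit read from the data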;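 also: plate controls were DMSO-treated cells for no effect and wells lacking cells for full effect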
SufuKO cytotox: cytotoxicity counter-screen for Gli-SUFU antagonists. AID 651994. Sufu-KO-LIGHT cells cytotoxicity, ATP luminescence. cytotoxicity, % at 5 µM. 2,500 compounds, 32% hits. shares compounds with Gli-Sufu antag;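 active = mean cytotoxicity at 5 µM above about 25%, limit read from the data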;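 also: cells exposed to compound overnight for roughly 16 to 18 hours; plate controls were DMSO wells with cells for no effect and medium without cells for full effect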
Wnt3a cs: counter-screen for Gli-SUFU antagonists: Wnt3a reporter inhibition; shares compounds with Gli-Sufu antag; Wnt-LIGHT cells, Wnt3a-driven luciferase reporter, luminescence; inhibition, % at 6.25 µM; 2,500 compounds, 20% hits; AID 651995;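 active = mean inhibition above about 25%, limit read from the data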
Starred values were filed as active, the others as inactive; ? = inconclusive; / = not tested or not shown. The list is not random: actives were taken first. Their share in the collection is about 4.5%.

SMILES	Mdm2-MdmX inh	aSyn UTR inh	Jurkat NFkB inh	CSC inhib	697 NFkB inh	Gli-Sufu antag	Jurkat NFkB conf	Gli antag conf	SufuKO cytotox	Wnt3a cs	others
Cn1nc(CC(=O)Nc2ccc3c(c2)OCCO3)c2ccccc2c1=O	31	16	52*	1	43*	66*	66*	68*	31*	41*	697 NFkB conf=41*
CCCCCCCn1ccc(=N)cc1	53*	?	66*	0	89*	84*	74*	88*	35*	43*	697 NFkB conf=83*;Mdm2-MdmX conf=33
COC(=O)Cc1ccc(NC(=O)c2ccc(C(C)(C)C)cc2)cc1	66*	124*	64*	32	77*	72*	79*	77*	45*	102*	697 NFkB conf=74*;Mdm2-MdmX conf=55*;FLuc counter=29
Cc1cc(N2CCN(c3nc4ccccc4s3)CC2)n2ncnc2n1	-11	-42	62*	1	54*	71*	54*	66*	38*	-19	697 NFkB conf=42*
Cc1cccc(N(C)S(=O)(=O)c2ccc(-c3cnc(C4CC4)o3)cc2)c1	74*	97*	62*	78*	-122	59*	54*	57*	55*	-15	Mdm2-MdmX conf=59*;FLuc counter=103*
COc1ccc(C(C(=O)NC2CCCCC2)N(C(=O)CCl)c2ccc(Cl)cc2)cc1 (stereo not drawn)	100*	6	76*	10	92*	85*	20	33	28*	-13	697 NFkB conf=19*;Mdm2-MdmX conf=99*;FLuc counter=49*
CCCCCCCOc1ccc(OC(=O)c2ccncc2)cc1	32	1	80*	/	-92	74*	55*	63*	20	10
O=C(CN(C(=O)c1csnn1)c1ccc(Br)cc1)NC1CCCCC1	-11	-13	-15	21	9	-7	/	/	/	/
CC[n+]1c(/C=C/N(C)c2ccccc2)oc2ccccc21	49	-13	60*	/	16	85*	54*	87*	42*	33*
COC(=O)c1cc(C(=O)OCC(=O)N(C)C2CCS(=O)(=O)C2)cc([N+](=O)[O-])c1 (stereo not drawn)	2	-7	-4	-1	18	-10	/	/	/	/
Cc1cc(Cl)c2oc(C(=O)N3CCN(c4ccncc4)CC3)c(C)c2c1	90*	90*	61*	83*	-50	68*	15	26	23	-36	Mdm2-MdmX conf=51*;FLuc counter=57*
Cc1ccc(-c2nn(-c3ccccc3)cc2C(=O)N2CCN(c3ccccn3)CC2)cc1	14	-45	23	-3	-7	7	/	/	/	/
CC(C)(C)c1cc(C(=O)Nc2ccc(F)cc2)n(Cc2ccc(F)cc2)n1	44	-16	19	41	11	-6	/	/	/	/
COc1ccc(/C(N)=N/OC(=O)Cc2ccc(C)cc2)cc1OC	-56	15	6	6	-4	-4	/	/	/	/
COc1ccc(-c2csc(NS(=O)(=O)c3ccc([N+](=O)[O-])cc3)n2)cc1	-36	-6	-18	-13	-46	1	/	/	/	/
Cn1nc(CC(=O)Nc2ccc(N3CCN(C(=O)OC(C)(C)C)CC3)cc2)c2ccccc2c1=O	11	77*	55*	-1	46*	66*	53*	78*	39*	37*	697 NFkB conf=1
CNc1snc(C)c1C(=O)OC(C)C(=O)Nc1cccc(OC)c1 (stereo not drawn)	12	/	0	/	-12	2	/	/	/	/
CCOC(=O)c1sc(=S)n(-c2ccccc2Cl)c1SC	14	27	-1	1	4	51	/	9	-5	-12
COc1ccc(CCNc2ncnc3c2oc2ccccc23)cc1OC	19	-44	62*	-3	47*	73*	57*	75*	28*	31*	697 NFkB conf=54*
C#CC[N+](C)(C)CCCCCCCCCCCC	84*	77*	71*	50	30	84*	52*	81*	28*	22	Mdm2-MdmX conf=80*;FLuc counter=37*
Cc1ccc(C)c(N2CCN(C(=O)c3ccc4nc(-c5ccco5)c(-c5ccco5)nc4c3)CC2)c1	0	21	-6	0	-2	9	/	/	/	/
O=C(Nc1nc2ccccc2s1)c1ccccc1	-210	2	-220	0	-261	-123	-147	/	/	/	697 NFkB conf=-311
Cc1ccccc1C(=O)NCC(=O)OC(C)C(=O)Nc1cccc(S(=O)(=O)N2CCOCC2)c1 (stereo not drawn)	9	8	5	3	2	-10	/	/	/	/
COc1ccc(CCNc2ncnc3sccc23)cc1OC	26	-21	64*	2	75*	75*	67*	80*	43*	41*	697 NFkB conf=92*
Cc1ccc(S(=O)(=O)/N=C2\C=C(NS(=O)(=O)c3ccccc3)C(=O)c3ccccc32)c(C)c1	/	/	/	/	/	1	/	/	/	/
SMILES	Mdm2-MdmX inh	aSyn UTR inh	Jurkat NFkB inh	CSC inhib	697 NFkB inh	Gli-Sufu antag	Jurkat NFkB conf	Gli antag conf	SufuKO cytotox	Wnt3a cs	others
Cc1cc(C(=O)CN2C(=O)c3ccccc3S2(=O)=O)c(C)n1C(C)C	56*	/	55*	-6	10	57*	19	49*	12	44*	Mdm2-MdmX conf=41*;FLuc counter=37*
Cc1ccc(S[C@@H](CCN2CC[C@H](C)CCC2=O)c2ccccc2)cc1	-3	1	-1	40	-33	3	/	/	/	/
COc1ccc(CN2CCC(C(=O)Nc3ccc(Oc4cccnc4)cc3)CC2)c(C)c1C	74*	37	54*	44	-41	60*	31	38	4	2	Mdm2-MdmX conf=34;FLuc counter=53*
COc1cc(CSc2nnnn2-c2ccc(C)cc2)cc(OC)c1OC	37	15	59*	-12	44*	69*	60*	68*	27*	40*	697 NFkB conf=47*
Cc1nc2ccccc2nc(C)c1=NOCc1ccccc1Cl	-15	-20	0	3	-24	11	/	/	/	/
CC(=O)Nc1ccc(S(=O)(=O)N2c3ccccc3C(C)=CC2(C)C)cc1	74*	121*	62*	47	-25	57*	53*	52*	54*	23	Mdm2-MdmX conf=60*;FLuc counter=94*
CCn1c2ccccc2c2cc(NC(=O)c3cc(OC)c(OC)c(OC)c3)ccc21	69*	-23	57*	/	-140	71*	51*	60*	64*	0	Mdm2-MdmX conf=62*;FLuc counter=119*
